Laboratory results reported in ChEMBL document CHEMBL4513216, “Probing the Open Global Health Chemical Diversity Library for Multistage-Active Starting Points for Next-Generation Antimalarials” (ACS Infect Dis, 2020).
Among all 69,000 compounds or so, about 8,600 (12%) showed an effect of 50% or more. Only a selection was taken, and strong results are over-represented in it overall.

test system: Plasmodium berghei; assay: Screen against P. berghei liver stage (PbLuc), transformed with Luciferase, at 10uM; assay type: functional, HepG2; conditions: tested at 10 uM

Compound | INHIBITION
CSC(C)(C)CNC(=O)NC(c1nnc2n1CCC2)C(C)C (stereo not given) | 21.5%
Cc1ccsc1-c1nc(CN(C)Cc2noc(C(C)C)n2)c(C)o1 | 30%
CC(C)(C)OC(=O)N1CCC(C(=O)NCc2cc3ccccc3[nH]2)C1 (stereo not given) | -8.4%
CN(C)C(=O)c1cccc(Nc2cnn(C)c2)c1 | 33.5%
Cc1ccc(C(=O)N(C)S(C)(=O)=O)cc1Cl | 61.9%
CN(C)C(=O)[C@H]1C[C@H]2OCC[C@H]2N(Cc2ccc3c(c2)OCO3)C1 | 28.7%
Cc1cnc(N2CCC3(CCCCN3C)C2)nc1 (stereo not given) | -38.1%
Cc1noc2ncnc(N(C)Cc3ccco3)c12 | 10.1%
Cc1cc(C(=O)NCC2(C(N)=O)CCOCC2)nn1C(C)(C)C | 0.705%
Cc1ccc2ncn(C(C)Cn3cccn3)c(=O)c2c1 (stereo not given) | 3.82%
Cc1cnc(N2CCC3(CCN(CC4CCCC4)C3=O)CC2)nc1 | -9.74%
COCCN1CCC2(CC1)CC(NC(=O)C(C)C)c1ccccc1O2 (stereo not given) | 55.5%
Cc1cc(C)c2c(OCC(=O)NCC(O)C(F)(F)F)nn(C)c2n1 (stereo not given) | -23.4%
c1ccc(Cn2cccn2)c(CN2CCC3(CCCNC3)C2)c1 (stereo not given) | 4.87%
NC(=O)COc1cccc(CN2CCCC2c2ccc[nH]2)c1 (stereo not given) | 62.6%
Cc1cnn(CC(C)NCc2ccc(C#N)cc2)c1 (stereo not given) | 32.8%
O=C(OC1CCC1)c1ncccc1C(F)(F)F | 42.8%
COCCC(=O)N1CCC2(COCc3cnc(-c4ccccc4)nc32)C1 (stereo not given) | 16.5%
O=C1N(Cc2cccc(F)c2F)CCCC1(O)CNCC1CCCCC1 (stereo not given) | 69.1%
CN1CCOC(CN(C(=O)CCc2ccco2)c2nccs2)C1 (stereo not given) | 43.3%
c1nc2c(c(C3CCOC3)n1)CCN(Cc1ccoc1)CC2 (stereo not given) | 12.1%
CN(C)CCN(Cc1ccccc1)C(=O)C1=NNC(=O)CC1 | 18%
O=S(=O)(NC1CCCOC1)c1ccc(C(F)(F)F)nc1 (stereo not given) | 30%
CNc1cccc(C2CCCN(C(=O)c3cscn3)C2)n1 (stereo not given) | 51.5%

Compound | INHIBITION
COc1cccc(CCC2CCCN(C(=O)C3=NN(C)C(=O)CC3)C2)c1 (stereo not given) | 3.47%
Cc1nc(CN(C)C(=O)CN(C)C)nc2c1CCC(=O)N2CCC(C)C | 7.43%
CNC(=O)c1ccc(OC2CCN(S(C)(=O)=O)CC2)c(Cl)c1 | -22.1%
O=C(NC1COC2(CCN(Cc3ccccn3)CC2)C1)c1ccccn1 (stereo not given) | -8.69%
O=C(CSc1ccccc1F)NS(=O)(=O)c1ccc2c(c1)OCCO2 | 40.9%
Oc1cc(C2CCCCN2Cc2cccs2)nc(-c2ccncc2)n1 (stereo not given) | 19.25%
O=C(CCc1cc2n(n1)CCCN(C(=O)[C@H]1CCCO1)C2)NC1CC1 | 33.4%
Cc1cc(C)nc(N2CC=C[C@H]2C(=O)NCc2ccc3c(c2)OCO3)n1 | 25.8%
CNC(=O)c1cc(S(=O)(=O)C(C)C)cs1 | 24.1%
O=C1CC2(CCN(CC3CC3)C2)CN1c1ccc2c(c1)OCO2 (stereo not given) | 25%
CC(=O)N1CCN(CCNS(=O)(=O)c2c(F)cccc2F)CC1 | 31.6%
CCN1CCn2c(C)cnc2C12CCN(C(=O)C(C)C)CC2 | -40.5%
CCOCCN1CCN(C=C2NN=C(c3occc3C)O2)CC1CC (stereo not given) | 76.7%
O=C1O[C@@H]2CN(Cc3ccccn3)C[C@@H]2N1CCCc1ccc(F)cc1 | 15.1%
Cc1cc(C)n2cc(CN3CCC(N4CCN(C)C4=O)CC3)nc2n1 | 39.1%
Cc1noc(C(C)N2CCN(CCc3ccncc3)CC2)n1 (stereo not given) | -11.9%
c1cnc(-c2nc(CN3CCCN(Cc4cccs4)CC3)cs2)nc1 | 39.75%
CC(=O)Nc1cccc(CNC(=O)N(C)Cc2ccccc2)c1 | -25%
Cc1nc[nH]c1-c1nccn1CCN(C)S(C)(=O)=O | 8.86%
COC(=O)c1ccc(Cn2cccc(C(F)(F)F)c2=O)c(OC)c1 | 33.1%
CCNC(=O)N1CCC(NC(=O)NCCCc2cccc(F)c2)C1 (stereo not given) | 35%
CN(Cc1ccoc1)C(=O)C1(Oc2ccc(Cl)cc2)CCNCC1 | 11.9%
Cc1ccccc1C(C(=O)NCCSC(F)(F)F)N(C)C (stereo not given) | -33.8%
O=C1NCC[C@]12CN(Cc1ccncc1)C[C@H]2c1ccccc1 | 51.3%

Compound | INHIBITION
Cc1cccc(CN2C[C@@H]3CN(C(=O)C4CCOC4)C[C@@H]3C2=O)c1 (stereo not given in full) | 53%
O=C(NCc1cncc2c1CCN(Cc1ccoc1)C2)C1CC1 | 5.96%
CN(CCO)Cc1nnc(C2CCN(CC3[C@H]4CNC[C@@H]34)CC2)n1C (stereo not given in full) | -3.55%
COc1ccccc1CNc1c(O)c(=O)c1=O | 21.7%
O=C(NC1CCCN(c2ccccc2Cl)C1)c1nc(=O)[nH][nH]1 (stereo not given) | -6.05%
Cc1ccc(C(=O)N2CCCC(n3cncn3)C2)o1 (stereo not given) | 60.1%
Cc1cccc(NC(=O)Cn2nc3ccccn3c2=O)c1C | -7.35%
Cc1cc2nc(C(C)C)cc(NCC(c3ccccn3)N(C)C)n2n1 (stereo not given) | 28%
COCCCNC(=O)CN(C)C(C)c1nc(C)no1 (stereo not given) | 14.6%
Cc1nn(-c2ccccc2)cc1C(=O)N1CCCC(n2cccn2)C1 (stereo not given) | 66.4%
Cc1cc(C)c2c(N3CCN(Cc4ncccc4C)CC3)ncnc2n1 | 58.1%
Cc1cccc(CN2CCC3(CCCN(C(=O)NC4CC4)C3)C2=O)n1 (stereo not given) | 0%
CCN(Cc1cc(Cl)ccc1OC)Cc1nccn1C | 15.3%
CC1(C)CC(n2cc3nc(N4CCCC4)[nH]cc-3c2=O)CC(C)(C)N1 | 64.8%
Cn1ccnc1CN1CCCC1c1noc(C2CC2)n1 (stereo not given) | 7.64%
CCS(=O)(=O)N1CCC2(CN(C(=O)c3cn(C)cn3)C2)C1 | -28.2%
CCc1cnc(CCNS(C)(=O)=O)s1 | 48.3%
CC(=O)N1C[C@H](NC(=O)c2csc(C(C)C)c2)[C@@H](C(C)C)C1 | 51.1%
CCN1C[C@H]2[C@@H](C1)N(c1ncc(F)cn1)CC[C@H]2OC | 84.5%
COc1c(CNC2CCCN(c3ncccn3)C2)c(C(C)C)nn1C (stereo not given) | 42.9%
CN1CC(C(=O)NCc2cccnc2OCC(F)(F)F)CC1=O (stereo not given) | 44.9%
NCC1CCC(C(NC(=O)CC2CCCC2)c2ccccn2)CC1 (stereo not given) | 1.11%
